# The sample as a whole holds a higher share of hits than the screen did.
# TDP1 cell noCPT – qHTS for Inhibitors of human tyrosyl-DNA phosphodiesterase 1 (TDP1): qHTS in cells in absence of CPT; DT40 Tdp1-/- hTDP1 cells, no CPT, ATP luminescence, 48 h; Potency, µM (series often up to 46.2 µM), without a hit: at the highest dose activity change, negative = growth inhibition, actives largely listed as inhibitors; 420,000 compounds, 15% hits; AID 686978, 2013; note: potency is the fitted concentration of half-maximal effect; nearly all actives have a fitted effect of over 55% in size
#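 Growth of hTDP1-complemented DT40 Tdp1-knockout cells is measured by ATP luminescence after at least 48 hr compound exposure at 37 °C, with DMSO substituting for the 20 nM CPT used in the parallel screen.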
# HT1080-NT tox – kills 2HG-producing HT-1080-NT fibrosarcoma cells; HT-1080-NT fibrosarcoma viability, CellTiter-Glo ATP luminescence, 48 h; Potency, µM (top dose mostly 46.1 µM), without a hit: at the top dose activity, negative = less viability, usual class: cytotoxic; 360,000 compounds, 1.6% hits; AID 686970;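 note: NT is the 2HG producing partner of a matched IDH1 knockdown line; potency is the fitted concentration of half-maximal effect; 0% = DMSO-treated cells and -100% = media-only wells without cells; nearly all actives have a fitted effect of over 55% in size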
#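 Viability of the 2HG-overproducing fibrosarcoma line after 48 hours of compound exposure at 37 degrees C was determined by luminescence with CellTiter-Glo, and concentration-effect curves were then fitted and categorized.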
# TDP1 cell CPT – growth inhibition of DT40 Tdp1-/-;hTDP1 cells with camptothecin (screen for TDP1 inhibitors); AID 686979; 420,000 compounds, 12% hits; chicken DT40 Tdp1-/-;hTDP1 cells + 20 nM CPT, ATP luminescence, 48 h; Potency, µM (top dose mostly 46.2 µM), without a hit: at the highest dose activity change, negative = growth inhibition, usual class: inhibitors; note: potency is the fitted concentration of half-maximal effect; nearly all actives have a fitted effect of over 55% in size
#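 Cell growth measured by CellTiter-Glo luminescence after a minimum 48 h, 37 C compound exposure with 20 nM CPT in Tdp1-knockout DT40 cells stably expressing hTDP1, seeded 400/well; qHTS titration format.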
# IL-1B inflam inh – inhibitors of inflammasome signaling (IL-1 beta secretion); THP-1 LPS/ATP IL-1B secretion, AlphaLISA, 16 h; hits give low values; activity change, % at 57.5 µM; 360,000 compounds, 4.7% hits; AID 743279; in the data active = activity change below about -50%; inconclusive = mostly about -30% to -49%
#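 Secreted IL-1B measured by AlphaLISA bead assay after 16 h compound exposure of THP-1 cells; compounds (final up to 57.5 uM) added 1 h before LPS (250 ng/mL) and ATP (1.25 mM) stimulation; lower signal means less secretion.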
# HT1080 IDH1KD tx – toxicity to HT-1080 IDH1 knockdown cells (counter line); HT-1080 IDH1 knockdown viability, ATP luminescence, 48 h; Potency, µM (top dose mostly 46.1 µM), without a hit: at the top dose activity, negative = toxicity, most hits filed as cytotoxic; 360,000 compounds, 2% hits; AID 686971;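 note: potency is the fitted concentration of half-maximal effect; 0% = DMSO wells and -100% = cell-free medium wells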
#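 After a 2 h attachment period, IDH1KD HT-1080 cells took pin-transferred compound for 48 h at 37 °C; ATP-based luminescence after 10 min room-temperature reagent incubation reported viability.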
# ALOX12 inh – blocks human arachidonate 12S-lipoxygenase; 580,000 compounds, 1.1% hits; Potency, µM (series often up to 108 µM), for inactives: at the top dose activity change, negative = inhibition, hits mostly inhibitors; purified 12hLO, xylenol orange hydroperoxide absorbance; P18054; AID 1671190; note: potency is the fitted concentration of half-maximal effect
# Target sequence (P18054 whole entry, looked up): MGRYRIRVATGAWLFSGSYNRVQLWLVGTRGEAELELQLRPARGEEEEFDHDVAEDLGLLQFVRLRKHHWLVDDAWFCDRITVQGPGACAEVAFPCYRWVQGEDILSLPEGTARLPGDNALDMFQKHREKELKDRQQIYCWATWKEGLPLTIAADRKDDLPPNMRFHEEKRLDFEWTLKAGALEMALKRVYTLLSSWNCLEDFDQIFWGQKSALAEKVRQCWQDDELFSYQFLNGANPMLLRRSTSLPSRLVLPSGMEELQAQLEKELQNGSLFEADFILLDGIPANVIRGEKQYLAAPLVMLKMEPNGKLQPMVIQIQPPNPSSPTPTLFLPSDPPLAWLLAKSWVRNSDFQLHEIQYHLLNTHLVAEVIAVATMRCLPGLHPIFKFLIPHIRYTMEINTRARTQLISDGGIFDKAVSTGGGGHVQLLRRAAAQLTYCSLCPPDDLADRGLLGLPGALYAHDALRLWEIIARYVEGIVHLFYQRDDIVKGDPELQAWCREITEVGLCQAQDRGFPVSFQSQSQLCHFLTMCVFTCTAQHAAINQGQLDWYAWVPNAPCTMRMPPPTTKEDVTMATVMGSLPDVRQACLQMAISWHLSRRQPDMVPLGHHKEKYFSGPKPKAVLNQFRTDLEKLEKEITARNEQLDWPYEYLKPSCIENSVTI
#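 Purified human 12hLO (150 nM final) in 25 mM Hepes, 0.01% Triton X-100, pH 7.0 was preincubated 15 min at room temperature with compound. Then 40 uM arachidonic acid was added, 30 min. Hydroperoxide was read by Fe-XO absorbance ratio 573/405 nm.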
# The depositor's hits bear a star; ? = inconclusive; . = no result given; [ ] = another dose, or the depositor's remark. Unless noted, calls come from the whole dose curve; as a rule, active = well fitted curve in the direction sought with a large enough effect; inconclusive = small, poorly fitted or top-dose-only effect, or another doubt; inactive = no such curve, though single readings can be large; an effect the other way counts as inactive or inconclusive. Unless noted, % is set by controls: 0 for no effect and ±100 for the full control effect.
SMILES,TDP1 cell noCPT,HT1080-NT tox,TDP1 cell CPT,IL-1B inflam inh,HT1080 IDH1KD tx,ALOX12 inh
COCC(=O)NC1CCC12CCN(Cc1cccc(F)c1)CC2 (centres undefined),.,.,.,.,.,37%
Cc1nn(CCCC(=O)NCc2ccc(OC(C)C)cc2)c(=O)c2c1sc1ccccc12,?,.,?,.,.,0%
COc1ccc(S(=O)(=O)N2CCc3ccccc32)cc1NC(C)=O,-30%,9.2µM*,-3%,20,?,1%
CC(=O)c1cccc(NC(=O)c2ccc(-n3cncn3)c3ccoc23)c1,?,25%,?,-15,5%,?
C(#Cc1ccccc1)CNC12CC3CC(CC(C3)C1)C2,.,.,.,.,.,-22%
O=C(Nc1cc(C(F)(F)F)ccc1Cl)C(Sc1nnc(-c2cccs2)o1)c1ccccc1 (centres undefined),-1%,-11%,-3%,0,-21%,-15%
CCC(O)(CC)C(=O)N/N=C/c1cc(Br)cc(Br)c1O,15µM*,?,21µM*,77,?,-17%
COC(=O)[C@]12CCCCC=C1N(Cc1ccc3c(c1)OCO3)C(=O)[C@H](CC(=O)N1CCN(C(=O)c3ccco3)CC1)C2,?,22%,?,-56*,14%,-6%
N#Cc1ccc(COC(=O)c2cc3ccccc3[nH]2)cc1,.,.,.,.,.,-25%
Cc1nc(C)c(C(=O)N2CCCN(C(=O)C3CC3)C(c3ccccc3)CC(=O)NCC2)s1 (centres undefined),.,.,.,.,.,85%
O=C(NC1=C(Nc2ccc(Cl)cc2)C(=O)c2ccccc2C1=O)c1ccccc1,16µM*,?,23µM*,?,-17%,-20%
CCCc1ccc(S(=O)(=O)NCCc2ccncc2)cc1,?,0%,13µM*,-7,-16%,0%
COCCCNc1oc(-c2ccc(S(=O)(=O)N3CCCC3)cc2)nc1C#N,.,.,.,.,.,3%
CCN(Cc1ccc(Cl)s1)C(=O)c1cnccn1,.,.,.,.,.,35%
CCc1cc(C(c2ccc(OC)cc2)N2CCOCC2)c(NC(=O)c2ccco2)s1 (centres undefined),.,.,.,.,.,7.1µM*
Cc1ccc2nc(N(CCN(C)C)C(=O)c3cc(Cl)sc3Cl)sc2c1,-17%,27%,-28%,-15,0%,-17%
COc1ccc(NC(=O)C2CCCN(S(=O)(=O)c3ccc4c(c3)CCCN4C(C)=O)C2)cc1 (centres undefined),?,3%,?,9,1%,20%
O=C(N/N=C\c1ccc(CNS(=O)(=O)c2ccccc2)o1)C(=O)Nc1ccc(F)cc1,?,1%,?,32,-17%,-4%
CC1=NN(C(N)=S)C(=O)C1N=Nc1cccc(C)c1 (centres undefined),5.8µM*,7%,3.3µM*,5,7%,-12%
CC(C)c1nnc(NC(=O)c2nn(C(C)C)c(=O)c3ccccc23)s1,.,.,.,.,.,-21%
Cc1sc2ncnc(N3CCC(C(=O)N(C)CC(=O)Nc4ccc(Cl)c(C(F)(F)F)c4)CC3)c2c1C,15µM*,?,?,-55*,16µM*,0%
Cc1ccc2c(c1)-c1c(c(C(=O)N3CCN(c4cc(C)ccc4C)CC3)nn1C)CS2,15µM*,.,?,.,.,-5%
CC(C)(Oc1nn(CC2CC2)c2ccc(CN3CCCC3)cc12)C(=O)NCC(F)(F)F,.,.,.,.,.,14%[176 µM]
C=CCc1cc(/C=C/c2nc(O)c([N+](=O)[O-])c(=O)[nH]2)cc(OC)c1O,-2%,15%,4%,7,1%,40µM*
CCOCCCNC(=O)/C(C#N)=C/c1ccc(C(=O)OC)cc1,-19%,20%,?,-10,6%,-9%
SMILES,TDP1 cell noCPT,HT1080-NT tox,TDP1 cell CPT,IL-1B inflam inh,HT1080 IDH1KD tx,ALOX12 inh
Cc1ccc(-n2c(C)cc(/C=c3/sc4nc5ccccc5n4c3=O)c2C)cc1,9.2µM*,-6%,16µM*,-9,-6%,.
COCC(=O)N1CCN2C(=O)c3cc(-c4cccc(C(F)(F)F)c4)ccc3NC(=O)[C@H]2C1,.,.,.,.,.,-5%
Cc1cccc(-n2ncc3c2CCCC3NC(=O)c2cccs2)c1C (centres undefined),18µM*,-12%,?,1,-27%,-7%
Cc1ccc(N=Nc2ccc(N)cc2C)c(S(N)(=O)=O)c1,-24%,?,-22%,-8,12%,?
CCOc1ccc2c(c1)OC(c1ccc(C)cc1)(C(F)(F)F)NC2=O (centres undefined),1.3µM*,?,1.5µM*,-16,2.3µM*,-28%
O=c1c2ccccc2nc(-c2ccco2)n1Cc1ccccc1,?,3%,?,-11,-8%,?
Cc1cccc(S(=O)(=O)N2CN(Cc3ccco3)c3nc4ccccc4nc32)c1,?,-11%,18µM*,-13,-17%,?
COc1ccc2sc(N(Cc3cccnc3)C(=O)C3CCCCC3)nc2c1,23µM*,.,13µM*,.,.,-6%
CCN1c2cc(C(=O)NCCC3=CCCCC3)ccc2C(=O)N2CCCCC21 (centres undefined),.,.,.,.,.,-7%
CCOc1ccc(NC(=O)Cn2nnc(-c3ccccc3NC(=O)c3cccs3)n2)cc1,?,24%,?,42,1%,32%
COCCNC(=O)CCc1c(C)nc2c(-c3ccc(F)cc3)c(C)nn2c1C,-23%,-1%,-13%,-23,-9%,-10%
CC(C)(C)CC(C)(C)N=C1Nc2ccc(Cl)cc2NC12C[C@H]1CCC(=O)N3CC[C@@H](C2)[C@@H]13 (some centres undefined),13µM*,.,?,.,.,.
CCOc1ccc(N=C/C=C/c2ccccc2)c(O)c1,18µM*,-2%,18µM*,-6,3%,?
O=S(=O)(c1ccccc1)c1nnn2c1nc(NC1CCCC1)c1ccccc12,.,.,.,.,.,-2%[6.33 µM]
CCN(CC)C(=O)c1cccc(-c2csc(C(C)(O)c3ccc(OC)cc3)n2)c1 (centres undefined),4.6µM*,5.8µM*,5.8µM*,4,?,10%
CC(=O)N1c2ccc(S(=O)(=O)NCCC(=O)Nc3ccc(C)cc3Br)cc2CC1C (centres undefined),9.2µM*,.,12µM*,.,.,-7%
Cn1cc(Br)c(C(=O)Nc2sc3c(c2C(N)=O)CCCC3)n1,16µM*,-9%,?,-82*,-4%,-2%
Cc1ccc(C)c(NC(=O)c2nn(-c3ccccc3)c(=O)c3ccccc23)c1,.,.,.,.,.,25%

# Source: PubChem BioAssay (National Center for Advancing Translational Sciences (NCATS))
